This note sets out measurements from PubChem BioAssay AID743060 (The Scripps Research Institute Molecular Screening Center, 2013).

Each structure is given as a SMILES string. Several values for one entry are separate records, joined by “and”; a condition that tells them apart may be missing. Identical values can stand only once.

This experiment can be described thus: T. brucei methionyl-tRNA synthetase enzyme inhibition – biochemical, radioactivity, round 1, late-stage follow-up (AID 743060). Particulars: purified enzyme, radiolabel aminoacylation, scintillation, 2 h; at 10 µM; stronger effect = higher value.
`CN1CC(=O)N2C(c3cccc([N+](=O)[O-])c3)c3[nH]c4ccccc4c3C[C@H]2C1=O` (stereo not given in full): the inhibition worked out at 96.7%.

In the case of `CCN(CCc1nc2ccc(C)cc2[nH]1)C(=O)c1ccc2ncccc2c1`, the inhibition is -5.17%.

Turning to `CNC(=S)N(CCc1ccccc1)C1CC(=O)N(c2ccc(Br)cc2)C1=O` (stereo not given), the inhibition stood at 99.7%.

Take `O=C(NCc1nc2ccccc2[nH]1)C1=C[C@@H](c2ccc(Br)cc2)C[C@@H](OCc2ccc(CO)cc2)O1`: the inhibition was found to be 97.6%.

With `O=C(NCc1nc2ccccc2[nH]1)C1=C[C@@H](c2ccc3c(c2)OCO3)C[C@@H](OCCCCO)O1`, the inhibition is 93.7%.

For `Clc1ccc(-c2nnc(SCc3nc4ccccc4[nH]3)o2)c(Cl)c1`, the inhibition was determined as 97%.

For `O=C(Cn1cc(C(=O)C(=O)N2CCOCC2)c2ccccc21)NCC1CCCO1` (stereo not given), the inhibition was found to be 1.28%.

Turning to `CCc1ccc2c(c1)c1nnc(SCC(=O)Nc3ccc4c(c3)OCO4)nc1n2C`, the inhibition was -8.11%.

Take `CCN(CC)C(=O)C(=O)c1cn(CC(=O)Nc2cccc(C(F)(F)F)c2)c2ccccc12`: the inhibition turned out to be 99.5%.

As to `CN(Cc1cc(Cl)cc(Cl)c1)[C@H]1C[C@H]2c3[nH]c4ccccc4c3CCN2C(=O)[C@H]1CO`, the inhibition turned out to be 101%.

For the compound `COc1cccc(NC(=O)C2CC(=O)n3c(nc4ccccc43)N2)c1` (stereo not given), the inhibition stood at 31.5%.

As to `Cc1ccc2[nH]c3nc(SCC(=O)Nc4ccc(C(F)(F)F)cc4)nnc3c2c1`, the inhibition is 15.1%.

As for `O=C(Cn1cc(C(=O)C(=O)N2CCOCC2)c2ccccc21)Nc1cccc(C(F)(F)F)c1`, the inhibition came out at 100%.

Take `Cn1c(CCNC(=O)c2ccc(Cl)cc2)nc2ccccc21`: the inhibition stood at 3.39%.

Turning to `CC(C)(C)[C@H]1C=C(C(=O)NCc2nc3ccccc3[nH]2)O[C@@H](OCc2ccc(CO)cc2)C1`, the inhibition is 83.8%.

As to `O=C(C[C@H]1C(=O)N(Cc2ccccc2)C[C@@H]1c1ccc(Br)cc1)Nc1ccc(Br)cc1`, the inhibition came to 94.4%.

In the case of `CCC(=O)c1cn(CC(=O)Nc2cccc(C(F)(F)F)c2)c2ccccc12`, the inhibition is 4.46%.

Regarding `O=C1[C@@H]2Cc3c([nH]c4ccccc34)C(c3cccc([N+](=O)[O-])c3)N2C(=O)CN1CCCO` (stereo not given in full), the inhibition worked out at 97.5%.

For `O=C(C(=O)N1CCOCC1)c1cn(CC(=O)N2CCCc3ccccc32)c2ccccc12`, the inhibition was -4.11%.

`CC(C)c1nc2ccc(C(=O)N(C)CCc3nc4ccc(F)cc4[nH]3)cc2o1`: the inhibition is -7.17%.

For `CCOC(=O)N1CCC(Nc2c(Nc3ccc(F)cc3)c(=O)c2=O)CC1`, the inhibition worked out at 72.7%.

Turning to `COc1cccc(NC(=O)CSc2nnc3c(n2)[nH]c2ccc(C)cc23)c1`, the inhibition turned out to be 94.2%.

`O=C(NCc1nc2ccccc2[nH]1)C1=C[C@H](C2CC2)C[C@H](OCc2ccc(CO)cc2)O1`: the inhibition came out at 56.9%.

Take `CCO[C@@H]1OC(C(=O)NCc2nc3ccccc3[nH]2)=C[C@H](c2ccc(Br)cc2)[C@H]1CCCO`: the inhibition came out at 64%.

Regarding `O=C(NCCc1nc2ccccc2[nH]1)c1c(F)cccc1F`, the inhibition was 1.38%.

For the compound `O=C1CC(NCCc2ccccc2)C(=O)N1c1ccc(Br)cc1` (stereo not given), the inhibition was -9%.

With `Cc1cccc2[nH]c(CCN(C)C(=O)c3cccc(C4CCNC4)c3)nc12` (stereo not given), the inhibition is -14.3%.

With `O=C(CC(=O)Nc1cccc(Cl)c1)NN=Cc1ccccc1`, the inhibition was 81.1%.

Take `O=C(NNC(=O)c1cc(-c2ccc(Cl)c(Cl)c2)nc2ccccc12)Nc1ccccc1`: the inhibition amounted to 85.5%.

With `CCCCn1c(CCNC(=O)c2ccc(F)cc2)nc2ccccc21`, the inhibition was found to be 2.32%.

For the compound `COc1ccc(NC(=O)CSc2nnc3c4cc(C)ccc4n(C)c3n2)cc1`, the inhibition was -7.1%.

Take `COCCc1nc2ccc(C(=O)NCCc3nc4ccc(OC)cc4[nH]3)cc2o1`: the inhibition is -2.59%.

As to `O=C(NCc1nc2ccccc2[nH]1)C1=C[C@H](c2csc3ccccc23)C[C@H](OCCCCO)O1`, the inhibition amounted to 97.8%.

As to `O=C(Nc1ccc(F)c(Cl)c1)C1CC(=O)n2c(nc3ccccc32)N1` (stereo not given), the inhibition was 90.3% and 93.6%.

Take `Cc1cccc(C(=O)NCCc2nc3ccccc3n2CCOc2ccccc2)c1`: the inhibition was 0.31%.
